Measurements published in PubChem BioAssay AID1456 (Vanderbilt High Throughput Screening Facility, 2008).
Among all 190,000 compounds or so, about 4,100 (2.2%) were called active.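 The calls were made as follows: active = thallium flux slope and its plate-corrected score both differing from the plate sample mean at a set confidence after two filtering rounds, in either direction; inactive = the rest.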 For the sample, actives were picked, then their nearest neighbours and some compounds at random.

Target: Solute carrier family 12 member 5 (Homo sapiens) (UniProt Q9H2X9)
Test: KCC2 cotransporter modulators, thallium flux, primary screen, cell-based, HEK293 KCC2, FluoZin-2 fluorescence, MLSMR (AID 1456);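 also: slope of fluorescence scaled to starting intensity during 10 to 20 s after thallium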
Conditions: KCC2 cells, thallium flux FluoZin-2 fluorescence; at 10 µM

Chain of Solute carrier family 12 member 5 (Homo sapiens) (Q9H2X9 whole entry, looked up): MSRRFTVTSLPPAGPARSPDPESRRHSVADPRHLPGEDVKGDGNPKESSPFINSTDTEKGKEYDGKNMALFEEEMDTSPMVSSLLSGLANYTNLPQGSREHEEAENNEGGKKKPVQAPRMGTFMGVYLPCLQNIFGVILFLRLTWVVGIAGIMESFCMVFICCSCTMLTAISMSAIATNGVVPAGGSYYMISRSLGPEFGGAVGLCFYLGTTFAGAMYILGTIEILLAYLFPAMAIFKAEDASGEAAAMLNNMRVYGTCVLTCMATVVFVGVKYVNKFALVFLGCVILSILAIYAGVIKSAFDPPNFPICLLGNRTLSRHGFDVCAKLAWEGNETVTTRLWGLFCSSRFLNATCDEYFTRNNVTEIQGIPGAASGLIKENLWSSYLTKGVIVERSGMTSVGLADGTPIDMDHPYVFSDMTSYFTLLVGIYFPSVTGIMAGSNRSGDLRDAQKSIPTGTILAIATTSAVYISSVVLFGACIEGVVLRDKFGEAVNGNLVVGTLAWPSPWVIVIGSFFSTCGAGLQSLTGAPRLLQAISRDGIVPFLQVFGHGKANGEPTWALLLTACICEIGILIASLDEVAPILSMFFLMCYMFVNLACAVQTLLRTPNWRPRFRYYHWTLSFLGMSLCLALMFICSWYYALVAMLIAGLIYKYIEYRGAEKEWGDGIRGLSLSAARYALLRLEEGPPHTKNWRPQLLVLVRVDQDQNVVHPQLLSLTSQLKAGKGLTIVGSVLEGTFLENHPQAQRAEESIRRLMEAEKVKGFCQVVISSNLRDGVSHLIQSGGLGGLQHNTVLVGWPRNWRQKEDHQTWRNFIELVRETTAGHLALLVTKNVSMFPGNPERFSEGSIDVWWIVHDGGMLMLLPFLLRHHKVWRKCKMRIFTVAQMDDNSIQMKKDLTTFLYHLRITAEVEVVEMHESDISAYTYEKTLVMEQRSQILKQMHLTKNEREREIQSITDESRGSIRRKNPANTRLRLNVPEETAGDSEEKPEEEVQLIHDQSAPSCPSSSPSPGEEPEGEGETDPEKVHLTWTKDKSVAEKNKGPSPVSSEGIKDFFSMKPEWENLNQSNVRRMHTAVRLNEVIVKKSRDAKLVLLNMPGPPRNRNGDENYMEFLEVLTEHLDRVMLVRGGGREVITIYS

SMILES | B-score of Tl+ flux slope (higher = more flux/activation; lower = inhibition)
N/C(=N\OC(=O)Nc1ccccc1)c1ccno1 | 0.175 (inactive)
O=C(NCc1ccccc1)c1ccc(S(=O)(=O)Nc2cccc(C(F)(F)F)c2)cc1 | -1.11 (inactive)
Cc1ccc(NC(=O)Nc2cc(-c3ccccc3)nn2C)cc1Cl | 0.308 (inactive)
CC(=O)N1N=C(c2ccncc2)OC1(Cc1ccccc1)Cc1ccccc1 | -0.683 (inactive)
COc1ccc(N2C(=O)CNC2=S)cc1 | 0.069 (inactive)
CCOC(=O)Cc1cc(=O)[nH]c(/N=C(\N)Nc2ccc(OC)cc2)n1 | -0.288 (inactive)
CCOC(=O)c1c(C)[nH]c(C)c1C(=O)CSc1nc(N)cc(N)n1 | 6.26 (active)
C/C=C/C(=O)Nc1ccc(N2CCN(c3ccc(C(F)(F)F)cn3)CC2)nc1 | -0.115 (inactive)
COc1ccc(-c2nn(C)c(=O)c3ccccc23)cc1CNC(=O)C1CCCCC1 | -0.0309 (inactive)
N#CCSc1nc2c(c(=O)n1Cc1ccccc1)C1(CCCC1)Cc1ccccc1-2 | 1.45 (inactive)
N#Cc1ccc(C(=O)Nc2nc(-c3cccs3)c(C(=O)C(F)(F)F)s2)cc1 | -2.57 (active)
c1nnc2c3c4c(sc3ncn12)CCC4 | -0.0315 (inactive)
COc1ccc(NC(=O)C2=C(C)NC(=O)NC2c2ccccc2[N+](=O)[O-])cc1 (stereo not given) | -1.15 (inactive)
Cn1cnc(S(=O)(=O)Nc2ccc3c(c2)OCCO3)c1 | 1.1 (inactive)
O=C(c1ccc(=O)oc1)N1CCC(C(O)(c2ccccc2)c2ccccc2)CC1 | -0.673 (inactive)
Cc1nc(COc2cccc(Cl)c2)sc1C(=O)/C=C/N(C)C | -0.976 (inactive)
CCc1ccc(NC(=O)N[C@H](C(=O)O)C(C)CC)cc1 (stereo not given in full) | 1.5 (inactive)
Cc1cc([N+](=O)[O-])nn1Cc1ccc(F)cc1 | -0.826 (inactive)
O=S(=O)(c1ccc(Cl)cc1)N1CCCN(c2ccc(C(F)(F)F)cn2)CC1 | -0.0306 (inactive)
c1ccc(-c2nnc3n2NC(c2ccc4c(c2)OCO4)S3)cc1 (stereo not given) | 17.9 (active)
CCCC(=O)Nc1nnc(-c2ccccc2)o1 | 1.22 (inactive)
Cc1cc(NC(=O)CN2CCCC(C)C2)n(-c2nc3ccccc3s2)n1 (stereo not given) | 0.312 (inactive)
COc1ccc(OC)c(S(=O)(=O)Nc2ccccc2F)c1 | 1.79 (inactive)
CCc1ccc2nc3sc(C(=O)Nc4nnc(CC)s4)c(N)c3cc2c1 | -4.25 (active)

SMILES | B-score of Tl+ flux slope (higher = more flux/activation; lower = inhibition)
O=C(Nc1ccc(S(=O)(=O)N2CCOCC2)cc1)c1ccc2ncsc2c1 | 0.51 (inactive)
O=C(CN(c1cccc(Cl)c1)S(=O)(=O)c1ccccc1)NN=C1CCCC1 | 3.73 (active)
C/C(=N/NC(=S)Nc1ccccc1)c1ccc2c(c1)OCO2 | 17.1 (active)
O=C(CCCOc1ccc(Cl)cc1Cl)NNC(=O)C1CCC1 | -0.669 (inactive)
N#Cc1c(-c2ccc(Cl)cc2)c2c([nH]c1=S)CCCC2 | 13.8 (active)
CC1=NNC(=O)C1CCC(=O)N/N=C(\C)c1ccc(Cl)cc1 (stereo not given) | -0.012 (inactive)
COc1ccc([N+](=O)[O-])cc1NC(=O)CCc1ccccc1 | -1.49 (inactive)
COC(=O)c1sc(NC(=S)NC(=O)c2ccc(C)cc2)nc1C | 33.9 (active)
Cc1ccccc1Cn1c2ccccc2c2cnn(CC(=O)NCc3ccco3)c(=O)c21 | -0.21 (inactive)
Cc1ccc(OC(=O)c2c(C)nn(-c3ccccc3)c2C)cc1 | 0.00646 (inactive)
S=c1[nH]nc(COc2ccccc2)n1-c1ccccc1 | 0.195 (inactive)
O=C(CSc1nnnn1-c1ccc(O)cc1)N1N=C(c2ccc3ccccc3c2)CC1c1ccccc1 (stereo not given) | 0.186 (inactive)
CN(C(=O)CCn1c(=S)oc2ccccc21)C1CCCCC1 | 0.00441 (inactive)
O=C(Nc1ccn(Cc2ccccc2)n1)c1n[nH]c([N+](=O)[O-])c1Cl | -5.21 (inactive)
CSc1nc2sc3c(c2c(=O)[nH]1)CCc1ccccc1-3 | 0.526 (inactive)
O=S(=O)(NCc1ccco1)c1cnc(Cl)c(Cl)c1 | -2.3 (inactive)
Cc1ccc(-n2[nH]c(C)c(/C=N/N3C(=O)c4cccc5cccc(c45)C3=O)c2=O)cc1 | 41.4 (active)
Cc1n[nH]c(=S)n1/N=C/c1ccc(Br)o1 | -0.354 (inactive)
O=C(O)CC1(CC(=O)Nc2cccc(C(F)(F)F)c2)CCCC1 | -1.45 (inactive)
CCNC(=O)CCc1nc(-c2ccc(C)cc2)no1 | 0.371 (inactive)
CC(C)C1Nc2c(C(=O)O)cccc2C(Nc2ccccc2C(=O)O)C1(C)C (stereo not given) | -7.13 (active)
COc1cc(OC)cc(C(=O)NC(=S)N2CCN(c3ccc(C(F)(F)F)cc3[N+](=O)[O-])CC2)c1 | 6.75 (active)
COCCCNC(=S)NC(=O)c1ccccc1 | 1.23 (inactive)
O=C(COC(=O)c1ccc(Oc2ccccc2)cc1)Nc1nnc(-c2ccccc2)o1 | 42.1 (active)

SMILES | B-score of Tl+ flux slope (higher = more flux/activation; lower = inhibition)
Cc1ccc(OCC(=O)NNC(=S)NCc2ccccc2)cc1 | 9.51 (active)
CCN(CC)c1ccc(NC(=O)C2CCC(CNc3c(N4CCCC4)c(=O)c3=O)CC2)c(C)c1 (stereo not given) | 1.27 (inactive)
CCC(C)Cn1c(O)cc2nn(-c3nc4ccccc4s3)c(=O)c-2c1C (stereo not given) | 5.85 (active)
COc1cc([N+](=O)[O-])ccc1NC(=S)N1CCN(c2ccccn2)CC1 | -1.11 (inactive)
CCCc1cc(-c2n[nH]c(=S)n2CC)c2ccccc2n1 | -0.942 (inactive)
O=S(=O)(c1cccc(-c2nnc3n2CCCCC3)c1)N1CCOCC1 | -1.09 (inactive)
C#CCNc1ccc(C(=O)OCC)cc1 | 0.0911 (inactive)
O=C(CSc1nnc(-c2cccs2)n1Cc1ccccc1)N1CCc2ccccc2C1 | -5.7 (active)
CC(=O)Nc1ccc(OCC(=O)NCc2ccc(C)cc2)cc1 | -0.00613 (inactive)
O=c1[nH]nc(CSCc2ccccc2Cl)[nH]1 | 1.48 (inactive)
COc1ccc(CCNC(=O)CSc2nc3[nH]ncc3c(=O)n2-c2cccc(C(F)(F)F)c2)cc1OC | 1.1 (inactive)
CCN(CC)CCCN=Cc1c(O)n(-c2ccc(C)cc2)c(=O)c2ccccc12 | -0.624 (inactive)
O=C(Nc1nnc(Cc2ccc(Cl)cc2)s1)c1ccncc1 | -2.1 (inactive)
O=C(Nc1ccc(Cl)cc1)Nc1ccc(C(=O)N2CCOCC2)cc1 | 0.868 (inactive)
Cn1nccc1NS(=O)(=O)c1ccc(F)cc1 | 0.158 (inactive)
Cc1ccccc1N/N=C/c1ccc(N2CCOCC2)cc1 | 3.06 (active)
S=c1[nH]nc(-c2ccccc2)n1/N=C/c1c[nH]c2ccccc12 | 0.491 (inactive)
C/C(=N/NC(=O)CN1CCN(S(=O)(=O)c2ccc(Br)cc2)CC1)c1ccncc1 | 0.498 (inactive)
Cc1ccc(NC(=S)NC2CCCC2)cc1 | -0.0505 (inactive)
Cn1nc(C(F)(F)F)cc1C(=O)O | 1.56 (inactive)
COc1cc(OC)c(OC)cc1/C=N/Nc1ncnc2c1[nH]c1ccc(C)cc12 | -1.07 (inactive)
N#CCCCn1c(O)c(N=NC(=O)C(O)c2ccccc2)c2ccccc21 (stereo not given) | -0.218 (inactive)
CCCCn1c(=O)c(C(C)=O)c(O)c2ccccc21 | -0.478 (inactive)
O=C(N/N=C/c1coc2ccccc2c1=O)c1cc2ccccc2o1 | 5.52 (active)

SMILES | B-score of Tl+ flux slope (higher = more flux/activation; lower = inhibition)
O=[N+]([O-])c1cc([N+](=O)[O-])c2cccnc2c1O | -1.12 (inactive)
NS(=O)(=O)c1ccc(CNC(=O)c2cnccn2)cc1 | 1.11 (inactive)
O=C(Cc1c(F)cccc1Cl)Nc1ncc([N+](=O)[O-])s1 | -1.12 (inactive)
CC1CCCCN1S(=O)(=O)c1ccc(S(=O)(=O)N(CC(=O)Nc2ccccc2)Cc2cccs2)cc1 (stereo not given) | 0.0298 (inactive)
COC(=O)c1sccc1NC(=O)CSc1ccccc1NS(=O)(=O)c1cc(Cl)ccc1Cl | 18.4 (active)
CC(C)(C)Cc1nnc(NC(=O)c2cc(-c3ccccc3)nc3ccccc23)s1 | 0.0714 (inactive)
COc1ccc2nc(NC(=O)NC3CCCCC3)sc2c1 | -1.35 (inactive)
O=C(N/N=C1\CCSC1)c1cc(Cl)ccc1O | 0.11 (inactive)
CC(CNS(=O)(=O)c1ccc(Br)cc1)CN(C)C (stereo not given) | 0.781 (inactive)
COC(=O)c1ccc(S(=O)(=O)NCc2ccccc2)n1C | -0.343 (inactive)
O=C(O)CCN(Cc1ccccc1)S(=O)(=O)c1c(Cl)cccc1Cl | -6.63 (active)
COC(=O)C1=C(C)NC(=O)/C1=C/c1ccc(CNS(=O)(=O)c2ccc(C)cc2)o1 | -0.17 (inactive)
CN(C)c1nc(=Nc2cccc(Cl)c2)ss1 | 87 (active)
Cc1cc(C)nc(Nc2n[nH]c(-c3ccccc3N)n2)n1 | 0.274 (inactive)
Cc1c(NC(=O)c2cccnc2)c(=O)n(-c2ccccc2)n1C | 0.0888 (inactive)
O=C(Nc1cccc(S(=O)(=O)NC2=NCCC2)c1)C1CCCCC1 | 0.665 (inactive)
C/C(=N\NC(=O)CC(C)C)c1c(C(F)(F)F)[nH]n(-c2nc3ccccc3s2)c1=O | -1.82 (inactive)
Cc1cc2[nH]ncc2cc1NC(=S)NC(=O)c1ccccc1 | 0.179 (inactive)
COc1ccc(NC(=O)C(C)SCc2ccccc2)cc1 (stereo not given) | -0.536 (inactive)
CSC1=NCCN1C(=O)Cc1cccc2ccccc12 | 0.183 (inactive)
O=C1N(c2ccccc2)C(=Nc2ccccc2)SC12CC2 | -0.447 (inactive)
Cc1ccc(C)c(NC(=O)CCC(=O)NNC(=O)c2cccs2)c1 | -1.3 (inactive)
CCc1nnc(NC(=O)c2sc3nc(C)cc(COC)c3c2N)s1 | 0.922 (inactive)
